# High-throughput results as filed in PubChem.
# G9a block = inhibitors of human histone lysine methyltransferase G9a; Q96KQ7; G9a H3K9 monomethylation, AlphaScreen, 2 h; Potency, µM (doses to about 102 µM), inactives show at the top dose activity, negative = inhibition, usual class: inhibitors; 8.8% of 350,000 active; AID 504332; also: potency is read from the fitted curve at half-maximal effect; % is scaled to controls: 0 for no effect and ±100 for the full control effect; nearly all actives have a fitted effect of over 75% in size
# Target sequence (Q96KQ7 913-1193 limits assumed): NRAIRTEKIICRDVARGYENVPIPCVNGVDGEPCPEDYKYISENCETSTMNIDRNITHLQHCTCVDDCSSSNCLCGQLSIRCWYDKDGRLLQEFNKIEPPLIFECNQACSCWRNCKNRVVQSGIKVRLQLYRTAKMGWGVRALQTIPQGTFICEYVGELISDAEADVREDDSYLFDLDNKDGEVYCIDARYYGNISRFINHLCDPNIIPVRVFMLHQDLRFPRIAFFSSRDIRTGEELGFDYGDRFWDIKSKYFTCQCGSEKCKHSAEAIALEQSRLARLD
#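 AlphaScreen detection with an anti-monomethyl H3K9 antibody quantified product after a 2 h room-temperature reaction containing 500 nM biotinylated H3K9 peptide, 20 µM SAM and 20 nM enzyme, which had been preincubated 15 min with compound.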
# PI5P4K alpha inh = PI5P4K alpha (human) kinase inhibition; P48426; PI5P4Kalpha enzyme, ADP-Glo luminescence, 60 min; hits give low values; max response, %; 1.2% of 330,000 active; AID 652105; active = max response of -50% or lower; inconclusive = between -30% and -50%; inactive = -30% or higher; also: value at the top dose of about 77 µM; % is scaled to controls: 0 for no effect and ±100 for the full control effect
#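 Enzyme plus substrate dispensed, test compounds pinned in, then ATP (5 microM final) added. After 60 min at RT, ADP-Glo reagent 1 for 45 min and reagent 2 for 30 min preceded luminescence imaging.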
# PLK1 PBD inh = inhibitors of human PLK1 polo-box domain binding; Potency, µM, inactives show max response, negative = inhibition, actives largely listed as inhibitors; Plk1 PBD binding of FITC phosphopeptide, fluorescence polarization; 2.8% of 360,000 active; also: potency is read from the fitted curve at half-maximal effect; series mostly up to about 57 µM; % is scaled to controls: 0 for no effect and ±100 for the full control effect; nearly all actives have a fitted effect of over 65% in size
# HP1b binding inh = inhibitors of HP1-beta chromodomain binding to methylated histone tails. AlphaScreen HP1-beta / biotin-H3K9me3 peptide binding. Potency, µM (titrated, usually from 114 µM), without a hit: at the top dose activity change, negative = inhibition, usual class: inhibitors. 0.56% of 390,000 active. AID 540317; also: potency is read from the fitted curve at half-maximal effect; nearly all actives have a fitted effect of over 70% in size
# Target sequence (P83916 whole entry, looked up): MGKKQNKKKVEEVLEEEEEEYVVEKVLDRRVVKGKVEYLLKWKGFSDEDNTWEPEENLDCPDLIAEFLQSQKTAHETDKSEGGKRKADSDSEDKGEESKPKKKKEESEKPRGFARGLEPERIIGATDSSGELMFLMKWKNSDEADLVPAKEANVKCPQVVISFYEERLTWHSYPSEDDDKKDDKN
#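 HP1-beta protein (50 nM final) preincubated 30 min at room temperature with biotinylated H3(1-18)K9me3 peptide (50 nM) in PBS pH 7.4, 0.01% Tween-20, then compound added for 30 min. AlphaScreen streptavidin donor/nickel chelate acceptor beads (10 ug/mL final), 30 min dark, luminescence read.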
# BAZ2B block = inhibitors of human BAZ2B bromodomain. Q9UIF8. AlphaScreen BAZ2B-H3K14Ac peptide displacement. Potency, µM (top dose mostly 114 µM), inactives show at the top dose activity change, negative = inhibition, most hits filed as inhibitors. 4.4% of 360,000 active. AID 504333; also: potency is read from the fitted curve at half-maximal effect; % is scaled to controls: 0 for no effect and ±100 for the full control effect; nearly all actives have a fitted effect of over 60% in size
#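 Protein-peptide AlphaScreen: BAZ2B 50 nM, b-H3K14Ac 50 nM, 1x PBS pH 7.4 + 0.01% Tween-20. Preincubation 30 min RT; cpd 30 min RT (top 110 uM); beads 20 min RT, light-protected.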
# JMJD2A Tudor = blocks the human JMJD2A Tudor domain; O75164; AlphaScreen JMJD2A-Tudor / H3K4me3 peptide binding; Potency, µM (top dose mostly 114 µM), without a hit: at the top dose activity change, negative = inhibition, actives largely listed as inhibitors; 4.4% of 390,000 active; AID 504339; also: potency is read from the fitted curve at half-maximal effect; % is scaled to controls: 0 for no effect and ±100 for the full control effect; nearly all actives have a fitted effect of over 50% in size
# * = called active by the depositor; ? = inconclusive; / = no result shown; [ ] = dose if it differs, or a comment. This is a sample that favours compounds with a hit; in the whole collection about 12% have one here. Unless noted, calls follow the shape of the dose curve; as a rule, active = well fitted curve in the direction sought with a large enough effect; inconclusive = small, poorly fitted or top-dose-only effect, or another doubt; inactive = no such curve, though single readings can be large; an effect the other way counts as inactive or inconclusive.
SMILES,G9a block,PI5P4K alpha inh,PLK1 PBD inh,HP1b binding inh,BAZ2B block,JMJD2A Tudor
CN(C)c1ccc(C2CC(=O)NC3=C2C(=O)CC(C)(C)C3)cc1 (configuration not stated),?,/,-6%,8%,-19%,-17%
COc1ccc(-c2nnc(SCC(=O)NCc3ccc(C)cc3)nc2-c2ccc(OC)c(OC)c2)cc1OC,-34%[59 µM],/,/,11%,-25%,-29%
COc1ccc(-c2csc(NC(=O)CCCc3nc4ccccc4c(=O)[nH]3)n2)cc1OC,40µM*,?,-6%,-3%,-3%,-20%
COc1ccc(NC(=O)C2CCN(C(=O)NC3CCCCC3)CC2)c(OC)c1,-7%[59 µM],-7,?,-21%,/,79µM*
O=C(NCCS(=O)(=O)c1ccc(Cl)cc1)c1ccc(F)cc1,4%,-20,21µM*,-15%,-2%,?
CCC(=O)N1CCCc2cc(S(=O)(=O)N3CCC(C(=O)NCc4ccc(F)cc4)CC3)ccc21,13%[59 µM],/,/,-5%[57 µM],-5%,56µM*
COCCN(CC(=O)Nc1cccc(S(=O)(=O)N2CCCC2)c1)Cc1nc2ccccc2c(=O)[nH]1,50µM*,-11,-9%,15%,12%,-22%
O=C(Nc1ccn(CCCNC2CCN(Cc3ccccc3)CC2)c(=O)n1)OCc1ccccc1,/,6,-7%,/,/,/
CCOC(=O)CNC(=O)CSc1nnc(SCC(=O)NCC(=O)OCC)s1,18µM*,/,-10%,27%,-1%,6%
Cc1nn(-c2ccccc2)c(N)c1N=Nc1ccc2ccccc2c1,40µM*,30,-7%,?,13µM*,40µM*
O=C(Nc1ccccc1C(=O)N1CCCCC1)c1ccc(Cl)cc1Cl,-21%,8,-2%,22%,10%,8%
CN(CC(=O)Nc1cccc(F)c1)C(=O)c1ccc2c(c1)OCCO2,10µM*,-9,0%,35%,-9%,1%
CCOC(=O)c1ccccc1NC(=O)c1cc2ccc3cccnc3c2[nH]1,-9%[59 µM],/,/,30%,11%[57.1 µM],-21%
COc1ccc(CC(C)Nc2cccc(SC)c2)cc1 (configuration not stated),?,20,-1%,27%,-39%,-17%
COc1cccc(N2CC(C(=O)Nc3nnc(SCCN4CCOCC4)s3)CC2=O)c1 (configuration not stated),40µM*,-19,-12%,43%,-10%,-17%
CCOC(=O)C1=C(CN2c3ccccc3CC2C)NC(=O)NC1c1ccccc1 (configuration not stated),?,2,-8%,?,50µM*,?
COc1ccc2[nH]c(C)c(CCNC(=S)Nc3ccc(F)cc3)c2c1,56µM*,9,-1%,-8%,/,?
Cc1cnc(C(=O)OCC(=O)c2c[nH]c3ccccc23)cn1,-8%[12.7 µM],-6,4%,33%,9%,-11%
Cc1cccc(NC(=O)CSc2nnc(CNC(=O)c3c(F)cccc3Cl)o2)c1C,0%[59 µM],/,/,47%,2%,1%
CC(=O)Nc1nc(-c2ccc(-c3ccccc3)cc2)cs1,/,-3,-1%,/,/,/
COc1cccc(NC2c3ccccc3C(=O)N2Cc2ccco2)c1 (configuration not stated),50µM*,-10,-11%,9%,-36%,?
CCCCNC(=O)CNC(=S)N(Cc1ccccc1)Cc1cccs1,-6%,2,-1%,16%,-10%,-11%
O=[N+]([O-])c1ccc(-c2nnc3n2CCCCC3)cc1,60%,-1,-3%,-2%,-2%,-13%
O=C(NC(=S)NNC(=O)c1ccccc1O)c1ccccc1,32µM*,-3,-15%,6%,?,32µM*
Cn1c(=O)c2cc(NCc3ccccc3)nnc2n(C)c1=O,14µM*,-6,-12%,36%,-8%,3%
SMILES,G9a block,PI5P4K alpha inh,PLK1 PBD inh,HP1b binding inh,BAZ2B block,JMJD2A Tudor
CC(C)c1ccc(NC2CCCN(C(=O)c3ccnc(Cl)c3)C2)cc1 (configuration not stated),25µM*,-1,-9%,24%,?,-32%
Cc1ccc(C)c(CN2CCCN(Cc3ccccc3C)S2(=O)=O)c1,45%[59 µM],/,/,113%,53%,57%
C=CC[C@@H]1Cc2c(Br)ccc(Br)c2[C@@H](CC=C)N1,66%[59 µM],1,-9%,117%,76%,32%
O=C1CCCN2N=C(SCC(=O)Nc3ccccc3C(F)(F)F)SC2=N1,19%,-6,1%,?,56µM*,?
NC(=O)[C@@H]1CCCCNc2c(I)cc([N+](=O)[O-])cc2C(=O)N[C@@H](CCC(=O)O)C(=O)N[C@@H](CO)C(=O)N1,40µM*,-25,-16%,26%,-34%,-28%
COc1cc([N+](=O)[O-])ccc1NC(=O)/C=C\C(=O)O,-45%,-3,-12%,18%,-33%,-14%
N/C(=N\OC(=O)Cc1ccccc1[N+](=O)[O-])c1ccccn1,?,-8,-7%,12%,56µM*,?
Brc1ccccc1/C=N/Nc1ccc2ccccc2n1,-14%[59 µM],5,-7%,26%,-10%,-24%
CCCCC/C=C\C=C\[C@H](O)CCCCCCCC(=O)O,25%[59 µM],/,/,/,/,/
Cc1csc2nc(CCNS(=O)(=O)c3ccccc3)cn12,16%[59 µM],/,/,30%[57 µM],0%,6%
O=C(Cn1nc(C(=O)O)c2ccccc2c1=O)Nc1ccc(F)cc1F,20%,-5,-2%,21%,3%,-5%
CC(C)c1ccc(OCC(=O)Nc2c(Cl)ccc3nsnc23)cc1,8%[59 µM],/,/,20%,-2%,-18%
CN(C)c1ccc(C(CNC(=O)c2cccc(C(F)(F)F)c2)N2CCCC2)cc1 (configuration not stated),-39%[59 µM],/,/,-12%,?,?
CC(C)CN(C(=O)c1cc2ccccc2o1)c1c(N)n(CC(C)C)c(=O)[nH]c1=O,50µM*,16,2%,25%,9%,0%
O=C(Oc1ccc2c3c(c(=O)oc2c1)CCCC3)c1ccco1,?,-9,24µM*,-5%,-22%,-5%[11.4 µM]
COc1cccc(N2C(=NC(=O)c3ccccc3)SC3CS(=O)(=O)CC32)c1 (configuration not stated),21%[59 µM],4,-4%,1%,0%,-5%
CCC(=O)Nc1ccc(-c2nnc3c4ccccc4c(C)nn23)cc1,7%[59 µM],/,/,34%,-1%,2%
O=c1c(Cl)c(Cl)cnn1-c1ccccc1,-11%[59 µM],1,-7%,45%,-4%,13%
COc1ccc(C(=O)Nc2cc(C)c(NC(=O)c3ccccn3)cn2)cc1,45µM*,-7,-9%,37%,-21%,-12%
